Data on six molecules can be found in PubChem BioAssay (NCI).

Holding throughout (test): NCI-60 one-dose screen, 48 h (100 = growth as untreated, 0 = no growth, -100 = all killed)
One test deals with DU-145 prostate. The conditions noted are these: 10 µM unless noted.
The test system of the next test is K-562 leukemia. The note with it: 10 µM unless noted.
A further test concerns MALME-3M melanoma. The note with it: 10 µM unless noted.
The test system of another test is MDA-MB-231 breast. The conditions noted are these: 10 µM unless noted.
For the next test, the system named is RXF 393 renal. The note with it: 10 µM unless noted.
For a further test, the system named is SF-268 CNS. The note with it: 10 µM unless noted.
Another test concerns SF-295 CNS. The note with it: 10 µM unless noted.
The next test has as its system SF-539 CNS. The note with it: 10 µM unless noted.
The next test concerns UACC-257 melanoma. The note with it: 10 µM unless noted.
The test system of the next test is M14 melanoma. The conditions noted are these: 10 µM unless noted.
The test system of another test is HCT-15 colon. The conditions noted are these: 10 µM unless noted.
Another test relates to HT29 colon. The conditions noted are these: 10 µM unless noted.
The test system of a further test is SNB-75 CNS. The conditions noted are these: 10 µM unless noted.
For another test, the system named is SNB-19 CNS. The conditions noted are these: 10 µM unless noted.
The next test relates to U251 CNS. The conditions noted are these: 10 µM unless noted.
A further test has as its system PC-3 prostate. The note with it: 10 µM unless noted.
In another test the test system is UACC-62 melanoma.
In a further test the test system is LOX IMVI melanoma. The conditions noted are these: 10 µM unless noted.
For the next test, the system named is SK-MEL-28 melanoma. The note with it: 10 µM unless noted.
For another test, the system named is SK-MEL-5 melanoma. The conditions noted are these: 10 µM unless noted.

“And” between values parts separate entries of the source, which are not always exact repeats. Equal entries are not always repeated. Compounds without any hit were thinned out: in the full panel of roughly 83,000, 20% have a hit.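 Cell lines were cultured in 96-well plates, exposed to a single compound concentration, and assessed for percent growth 48 hours later.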 Unmarked numbers belong to inactive results. The source made the active and inactive calls. The calls were made as follows: active = growth percent below 10; inactive = the rest.

As for `c1ccc(-c2nc3ccccc3s2)cc1`, the growth in the test on DU-145 prostate was 113%; with K-562 leukemia, 102%; in the test with MALME-3M melanoma, 97.5%; with MDA-MB-231 breast, 68.5%; with RXF 393 renal, 106%; in the test on SF-268 CNS it was 95%. Also, the growth in the test on SF-295 CNS is 97.9%; with SF-539 CNS it was 96%; with UACC-257 melanoma, 98.5%; in the test with M14 melanoma it was 97.3%; with HCT-15 colon, 92.2%; in the test with HT29 colon it was 114%. For the same molecule, the growth with SNB-75 CNS is 91.7%; in the test on SNB-19 CNS, 95.3%; with U251 CNS, 99.6%; with PC-3 prostate, 86.9%; in the test with UACC-62 melanoma (10 µM unless noted), 75.7%; in the test on LOX IMVI melanoma, 88.5%. For the same molecule, the growth in the test with SK-MEL-28 melanoma is 104%.

As for `CC1CCC2(C(=O)O)CCC3(C)C(=CCC4C5(C)CCC(O)C(C)(C)C5CCC43C)C2C1C` (configuration not stated), the growth in the test on DU-145 prostate was 44% and 75.8%; in the test on K-562 leukemia, 14.4% and 62.6%; in the test with MALME-3M melanoma, 81.4% and 88.9%; in the test with MDA-MB-231 breast it was 28.1% and 71.6%; in the test with RXF 393 renal, 40.9% and 79.5%; with SF-268 CNS it was 28.9% and 75.7%. In addition, the growth with SF-295 CNS was 28% and 89.7%; in the test on SF-539 CNS it was 43.1% and 79%; in the test on UACC-257 melanoma, 39.8% and 90.1%; in the test on M14 melanoma it was 41.1%; with HCT-15 colon, 32.4% and 66.2%; in the test with HT29 colon, 48.3% and 111%. Moreover, the growth is 32.2% and 95.6% in the test on SNB-75 CNS; 63.4% and 91.6% in the test with SNB-19 CNS; 42.9% and 77.6% in the test on U251 CNS; 65.1% and 79.8% in the test on PC-3 prostate; 24.7% and 96.2% in the test with SK-MEL-5 melanoma; 88.6% and 81.2% in the test on UACC-62 melanoma (10 µM). For the same molecule, the growth in the test on UACC-62 melanoma (100 µM) is -65.9% (active) and -92.3% (active); in the test with SK-MEL-28 melanoma, 35.9% and 78.7%.

`NC(Cc1c[nH]c2ccccc12)C(=O)O` (configuration not stated): the growth in the test on DU-145 prostate is 103% and 113%; in the test on K-562 leukemia, 136% and 101%; in the test with MALME-3M melanoma, 118% and 96.3%; in the test with MDA-MB-231 breast, 104% and 97.1%; with RXF 393 renal, 91.4% and 103%; in the test on SF-268 CNS it was 105% and 101%. Further, the growth in the test with SF-295 CNS is 99.4% and 102%; in the test with SF-539 CNS, 93.8% and 96.8%; in the test with UACC-257 melanoma, 66.9% and 94%; in the test with M14 melanoma it was 93.2% and 98.4%; in the test with HCT-15 colon it was 107% and 104%; in the test on HT29 colon, 110% and 97.4%. Further, the growth in the test with SNB-75 CNS was 94.4% and 79.6%; in the test with SNB-19 CNS it was 104%; in the test on U251 CNS it was 103% and 97.4%; in the test on PC-3 prostate, 91% and 86.7%; with UACC-62 melanoma (10 µM unless noted), 87.3% and 92.5%; in the test on SK-MEL-28 melanoma, 132% and 106%.

In the case of `O=[N+]([O-])c1cccc(SSc2cccc([N+](=O)[O-])c2)c1`, the growth is 112% in the test on DU-145 prostate; 94.3% in the test with K-562 leukemia; 97.2% with MALME-3M melanoma; 95.4% in the test on MDA-MB-231 breast; 123% in the test on RXF 393 renal; 106% with SF-268 CNS. The growth with SF-295 CNS was 108%; in the test on SF-539 CNS, 102%; in the test on UACC-257 melanoma, 110%; with M14 melanoma, 94.2%; in the test with HCT-15 colon, 91.9%; in the test with HT29 colon, 102%. The growth was 102% with SNB-75 CNS; 91.1% in the test on SNB-19 CNS; 99.2% with U251 CNS; 82.6% in the test on PC-3 prostate; 94.2% in the test on UACC-62 melanoma (10 µM unless noted); 100% in the test on LOX IMVI melanoma. Moreover, the growth in the test on SK-MEL-28 melanoma is 110%.

Consider `O=C1c2c(O)ccc(O)c2C(=O)c2c(NCCNCCO)ccc(NCCNCCO)c21`, for which the growth with DU-145 prostate was -36.8% (active) and -51.3% (active); with K-562 leukemia it was -5.45% (active) and -77.6% (active); with MALME-3M melanoma, -64.6% (active) and -88.2% (active); in the test with MDA-MB-231 breast it was -84.3% (active) and -77.3% (active); in the test on RXF 393 renal it was -86.4% (active) and -68.9% (active); in the test on SF-268 CNS, -73% (active) and -80% (active). Besides, the growth in the test with SF-295 CNS is -37.8% (active) and -39.6% (active); in the test on SF-539 CNS, -38.4% (active) and -84% (active); in the test on UACC-257 melanoma it was -4.02% (active) and -47.7% (active); in the test on M14 melanoma, -79.7% (active) and -97.7% (active); with HCT-15 colon, -14.2% (active) and 3.08% (active); in the test on HT29 colon, -59.8% (active) and -43.2% (active). Further, the growth in the test on SNB-75 CNS is -90.4% (active); in the test with SNB-19 CNS, -40.6% (active) and -58.3% (active); in the test with U251 CNS, -67% (active) and -99.7% (active); in the test on PC-3 prostate it was -28% (active) and -55.3% (active); in the test on UACC-62 melanoma (10 µM unless noted), -91.9% (active) and -86.7% (active).

Turning to `COc1ccc(C(=O)CC(c2ccccc2)C(C#N)c2ccccc2)cc1` (configuration not stated), the growth in the test with DU-145 prostate was 92.2%; in the test on K-562 leukemia, 80.7%; with MALME-3M melanoma, 97.2%; in the test on MDA-MB-231 breast, 81%; in the test with RXF 393 renal it was 99.5%; with SF-268 CNS it was 86.3%. In addition, the growth in the test with SF-295 CNS is 96.3%; with SF-539 CNS, 97.7%; in the test with UACC-257 melanoma it was 87.7%; with M14 melanoma it was 88%; in the test on HCT-15 colon, 96.5%; in the test with HT29 colon, 82.3%. The growth is 83.8% with SNB-75 CNS; 92.4% in the test on SNB-19 CNS; 83.2% in the test on U251 CNS; 64.8% with PC-3 prostate; 86.6% with SK-MEL-5 melanoma; 85.2% with LOX IMVI melanoma. The growth in the test with SK-MEL-28 melanoma is 97%.
